Test results published in PubChem BioAssay AID588753 (Vanderbilt Specialized Chemistry Center, 2011).
Activity calls are given as the source filed them. The rule behind the calls is not given here.

Test: PubChem AID 588753
Conditions: Ricerca radioligand binding panel, % inhibition, at 10 µM, stronger effect = higher value

C[C@@H](NC(=O)c1ccc(C#Cc2cccc(F)c2)cn1)C(C)(C)O
inhibition (L-type Ca channel DHP site): 22% | inhibition (NMDA phencyclidine site): 25% | inhibition (adenosine A2a binding): 12% | inhibition (adrenergic alpha1A binding): 18% | inhibition: 8% (inactive) | inhibition (dopamine transporter binding): 8% | inhibition (hERG binding): -2% | inhibition (leukotriene CysLT1 binding): 17% | inhibition (norepinephrine transporter binding): 9% | inhibition (purinergic P2XY binding): 24% | inhibition (serotonin 5-HT2B binding): 36% | inhibition (serotonin transporter binding): 6% | inhibition (sigma 1 binding): 31%
